Data reported in the supplement of paper PMC10849652.
About 8,800 targets were measured; listed, in parts, are those with a hit and a random draw of the rest. About 0.5% of all pairs of compound and target were hits.

These targets were tested with C#Cc1cccc(Nc2ncnc3cc(OCCOC)c(OCCOC)cc23)c1 [erlotinib] (assay: log2 fold change, soluble protein after heating vs DMSO (PISA); higher = thermal stabilisation; K562 lysate, 10 uM; active = over 0.2 and 3.5 SD of the protein, either way, in both replicates (recomputed)).
Method in brief: (§1)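 Pellets of K562 cells were dounce-homogenised in PBS pH 7.4 with 1 mM MgCl2, and the crude extract was held at 1 mg/mL protein for a 30 min treatment with 10 μM compound. Aliquots were heated for 3 min over 48°C-58°C and pooled before NP-40 was added to 0.5% at 4°C. The supernatant from 21,000xg for 90 min was quantified by TMTpro 16plex LC-MS/MS with channel sums equalised. Values are reported from duplicates as log-two fold change in thermal stability relative to solvent controls.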

Sequence of UniProt O15027 (O15027 whole entry, looked up): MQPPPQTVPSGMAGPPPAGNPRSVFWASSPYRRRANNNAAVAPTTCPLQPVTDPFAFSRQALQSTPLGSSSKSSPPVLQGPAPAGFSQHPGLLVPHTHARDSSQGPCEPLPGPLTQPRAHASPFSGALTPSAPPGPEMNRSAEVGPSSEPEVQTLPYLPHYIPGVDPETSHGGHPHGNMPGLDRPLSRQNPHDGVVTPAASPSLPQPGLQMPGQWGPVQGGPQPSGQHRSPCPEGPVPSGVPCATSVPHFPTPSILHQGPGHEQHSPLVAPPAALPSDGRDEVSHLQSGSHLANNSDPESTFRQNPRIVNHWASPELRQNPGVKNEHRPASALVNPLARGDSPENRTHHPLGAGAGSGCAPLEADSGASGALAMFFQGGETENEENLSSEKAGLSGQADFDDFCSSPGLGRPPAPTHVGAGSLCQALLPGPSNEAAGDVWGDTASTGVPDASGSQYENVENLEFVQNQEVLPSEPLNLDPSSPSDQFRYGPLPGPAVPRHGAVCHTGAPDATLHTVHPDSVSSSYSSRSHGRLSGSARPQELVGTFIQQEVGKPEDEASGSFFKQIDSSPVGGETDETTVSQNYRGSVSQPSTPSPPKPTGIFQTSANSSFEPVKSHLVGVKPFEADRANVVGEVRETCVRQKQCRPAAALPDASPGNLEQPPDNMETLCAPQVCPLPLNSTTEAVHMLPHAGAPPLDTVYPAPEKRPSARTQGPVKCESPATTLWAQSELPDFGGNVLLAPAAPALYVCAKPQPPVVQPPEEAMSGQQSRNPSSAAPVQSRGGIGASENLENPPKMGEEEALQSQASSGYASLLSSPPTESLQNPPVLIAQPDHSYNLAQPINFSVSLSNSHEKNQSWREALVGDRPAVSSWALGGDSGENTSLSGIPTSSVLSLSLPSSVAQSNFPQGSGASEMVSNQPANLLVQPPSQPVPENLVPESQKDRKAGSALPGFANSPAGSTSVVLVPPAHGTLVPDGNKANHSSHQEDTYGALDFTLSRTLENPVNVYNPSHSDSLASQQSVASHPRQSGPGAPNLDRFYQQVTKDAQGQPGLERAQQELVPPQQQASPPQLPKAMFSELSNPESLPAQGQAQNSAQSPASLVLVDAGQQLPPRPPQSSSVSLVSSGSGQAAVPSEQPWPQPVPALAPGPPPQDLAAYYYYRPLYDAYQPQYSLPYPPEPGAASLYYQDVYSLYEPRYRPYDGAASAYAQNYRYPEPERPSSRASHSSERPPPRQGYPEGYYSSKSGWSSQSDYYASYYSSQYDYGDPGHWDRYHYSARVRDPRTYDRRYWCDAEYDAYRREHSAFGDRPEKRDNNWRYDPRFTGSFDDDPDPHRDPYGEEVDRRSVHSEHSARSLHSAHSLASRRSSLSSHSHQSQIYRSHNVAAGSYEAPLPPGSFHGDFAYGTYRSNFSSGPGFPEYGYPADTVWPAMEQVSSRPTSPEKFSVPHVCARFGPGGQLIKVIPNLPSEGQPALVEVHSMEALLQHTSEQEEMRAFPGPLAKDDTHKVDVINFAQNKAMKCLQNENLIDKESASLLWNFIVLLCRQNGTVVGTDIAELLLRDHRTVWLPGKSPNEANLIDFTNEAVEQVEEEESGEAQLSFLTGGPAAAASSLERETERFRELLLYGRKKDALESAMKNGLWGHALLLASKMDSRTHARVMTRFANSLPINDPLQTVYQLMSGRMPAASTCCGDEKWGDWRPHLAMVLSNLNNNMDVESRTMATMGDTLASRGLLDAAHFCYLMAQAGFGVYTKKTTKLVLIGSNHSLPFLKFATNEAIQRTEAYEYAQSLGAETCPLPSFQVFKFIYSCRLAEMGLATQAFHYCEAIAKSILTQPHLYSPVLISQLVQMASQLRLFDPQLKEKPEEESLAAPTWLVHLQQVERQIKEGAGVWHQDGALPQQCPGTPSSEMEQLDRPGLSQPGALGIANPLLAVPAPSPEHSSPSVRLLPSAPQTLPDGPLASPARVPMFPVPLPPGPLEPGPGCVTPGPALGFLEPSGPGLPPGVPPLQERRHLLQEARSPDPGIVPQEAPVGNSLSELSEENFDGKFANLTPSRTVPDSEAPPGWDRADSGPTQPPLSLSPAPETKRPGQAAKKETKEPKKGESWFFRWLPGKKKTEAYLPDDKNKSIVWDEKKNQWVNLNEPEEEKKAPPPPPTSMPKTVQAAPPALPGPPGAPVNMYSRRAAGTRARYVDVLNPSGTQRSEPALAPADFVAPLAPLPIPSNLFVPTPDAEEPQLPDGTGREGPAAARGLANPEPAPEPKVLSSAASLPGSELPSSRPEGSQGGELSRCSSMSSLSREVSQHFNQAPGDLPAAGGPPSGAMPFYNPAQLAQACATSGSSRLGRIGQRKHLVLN
Sequence of UniProt Q9NW64 (Q9NW64 whole entry, looked up): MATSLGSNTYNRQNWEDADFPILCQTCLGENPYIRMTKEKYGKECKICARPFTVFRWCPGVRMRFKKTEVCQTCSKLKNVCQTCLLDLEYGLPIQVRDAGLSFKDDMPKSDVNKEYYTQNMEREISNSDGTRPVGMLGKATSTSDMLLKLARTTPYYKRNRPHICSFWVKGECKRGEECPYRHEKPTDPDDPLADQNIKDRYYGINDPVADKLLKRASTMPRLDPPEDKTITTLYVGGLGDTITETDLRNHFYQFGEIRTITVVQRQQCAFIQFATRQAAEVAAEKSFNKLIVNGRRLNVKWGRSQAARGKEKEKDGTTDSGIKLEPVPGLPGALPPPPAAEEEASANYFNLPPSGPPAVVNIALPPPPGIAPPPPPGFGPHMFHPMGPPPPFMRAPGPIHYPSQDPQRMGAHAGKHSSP
Sequence of UniProt Q8NBX0 (Q8NBX0 whole entry, looked up): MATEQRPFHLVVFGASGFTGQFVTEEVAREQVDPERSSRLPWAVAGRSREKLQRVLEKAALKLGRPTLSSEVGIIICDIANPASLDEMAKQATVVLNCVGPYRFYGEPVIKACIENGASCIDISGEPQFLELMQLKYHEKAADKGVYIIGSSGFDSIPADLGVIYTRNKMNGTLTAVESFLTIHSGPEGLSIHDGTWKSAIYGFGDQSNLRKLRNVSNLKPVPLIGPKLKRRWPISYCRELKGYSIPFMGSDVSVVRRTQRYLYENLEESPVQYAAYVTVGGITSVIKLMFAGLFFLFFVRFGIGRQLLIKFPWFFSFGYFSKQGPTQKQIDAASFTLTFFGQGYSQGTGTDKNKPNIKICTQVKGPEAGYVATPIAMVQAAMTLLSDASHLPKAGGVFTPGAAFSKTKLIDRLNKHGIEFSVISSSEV
Sequence of UniProt Q9BTD8 (Q9BTD8 whole entry, looked up): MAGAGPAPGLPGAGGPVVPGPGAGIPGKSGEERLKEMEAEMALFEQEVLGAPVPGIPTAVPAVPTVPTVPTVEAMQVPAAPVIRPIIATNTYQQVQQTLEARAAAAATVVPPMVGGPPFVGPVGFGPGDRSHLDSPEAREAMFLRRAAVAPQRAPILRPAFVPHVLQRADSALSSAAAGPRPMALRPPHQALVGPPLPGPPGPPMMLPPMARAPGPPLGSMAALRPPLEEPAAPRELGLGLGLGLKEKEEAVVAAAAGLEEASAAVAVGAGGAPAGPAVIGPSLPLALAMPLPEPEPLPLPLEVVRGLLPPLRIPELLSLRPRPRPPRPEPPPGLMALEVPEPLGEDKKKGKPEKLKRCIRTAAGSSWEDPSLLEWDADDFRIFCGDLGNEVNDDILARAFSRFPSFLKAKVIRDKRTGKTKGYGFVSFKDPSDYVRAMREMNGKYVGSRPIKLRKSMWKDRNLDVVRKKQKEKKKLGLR
Sequence of UniProt Q9H1K0 (Q9H1K0 whole entry, looked up): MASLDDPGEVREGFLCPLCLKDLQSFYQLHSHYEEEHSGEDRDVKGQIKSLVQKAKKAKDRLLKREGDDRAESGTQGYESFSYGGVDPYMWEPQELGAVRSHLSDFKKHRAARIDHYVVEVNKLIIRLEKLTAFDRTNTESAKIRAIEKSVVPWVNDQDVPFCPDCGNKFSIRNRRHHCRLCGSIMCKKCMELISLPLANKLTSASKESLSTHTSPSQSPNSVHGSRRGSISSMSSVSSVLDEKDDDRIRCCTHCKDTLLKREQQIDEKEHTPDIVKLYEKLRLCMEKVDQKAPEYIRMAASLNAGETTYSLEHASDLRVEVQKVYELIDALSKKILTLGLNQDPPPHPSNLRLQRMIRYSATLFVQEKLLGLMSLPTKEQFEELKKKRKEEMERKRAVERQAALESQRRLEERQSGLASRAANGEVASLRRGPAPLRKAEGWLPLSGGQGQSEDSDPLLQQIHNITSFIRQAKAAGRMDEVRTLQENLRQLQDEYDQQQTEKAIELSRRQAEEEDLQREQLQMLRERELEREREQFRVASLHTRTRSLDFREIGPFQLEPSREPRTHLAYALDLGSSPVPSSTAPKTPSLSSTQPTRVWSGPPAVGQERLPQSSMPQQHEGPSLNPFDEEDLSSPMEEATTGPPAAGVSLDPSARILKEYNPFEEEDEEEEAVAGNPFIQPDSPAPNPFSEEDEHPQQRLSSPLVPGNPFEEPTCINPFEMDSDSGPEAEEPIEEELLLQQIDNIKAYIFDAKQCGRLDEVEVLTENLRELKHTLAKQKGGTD
Sequence of UniProt Q96EE3 (Q96EE3 whole entry, looked up): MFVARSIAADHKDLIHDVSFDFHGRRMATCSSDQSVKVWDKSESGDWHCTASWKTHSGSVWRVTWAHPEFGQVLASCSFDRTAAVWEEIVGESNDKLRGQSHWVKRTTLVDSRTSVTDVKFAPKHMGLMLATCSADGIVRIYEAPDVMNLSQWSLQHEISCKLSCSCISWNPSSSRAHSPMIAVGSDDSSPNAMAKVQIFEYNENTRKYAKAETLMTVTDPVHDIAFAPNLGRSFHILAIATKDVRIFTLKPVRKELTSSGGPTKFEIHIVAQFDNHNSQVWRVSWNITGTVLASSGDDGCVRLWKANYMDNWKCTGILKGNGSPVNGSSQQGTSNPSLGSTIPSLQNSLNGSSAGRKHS
Sequence of UniProt Q9H0U4 (Q9H0U4 whole entry, looked up): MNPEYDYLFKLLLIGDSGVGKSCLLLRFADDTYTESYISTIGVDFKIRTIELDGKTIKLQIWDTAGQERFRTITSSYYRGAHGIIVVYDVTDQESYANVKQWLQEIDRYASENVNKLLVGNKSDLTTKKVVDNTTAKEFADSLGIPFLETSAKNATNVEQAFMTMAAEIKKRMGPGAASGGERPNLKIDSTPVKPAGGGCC

log2 fold change, inactive:
SEC62 (UniProt Q99442) -0.046, RPL28 (UniProt P46779) -0.012, SBF1 isoform 4 (UniProt O95248) 0.033, SEC16A isoform 5 (UniProt O15027) 0.006, SEH1L isoform 1 (UniProt Q96EE3) -0.008, RDH14 (UniProt Q9HBH5) -0.019, RFC3 (UniProt P40938) 0.05, RAB1B (UniProt Q9H0U4) -0.009, RRAGA (UniProt Q7L523) -0.022, RAB3IL1 (UniProt E9PK89) -0.016, RBM42 (UniProt Q9BTD8) -0.034, RBSN (UniProt Q9H1K0) -0.067, RAC2 (UniProt P15153) 0.009, RSU1 (UniProt Q15404) 0.017, RPL37A (UniProt P61513) -0.012, QRSL1 (UniProt Q9H0R6) -0.01, RBBP8 isoform 2 (UniProt Q99708) 0.073, RASA2 (UniProt Q15283) 0.016, RIOK3 (UniProt O14730) 0.043, RMC1 (UniProt Q96DM3) 0.015, RPS6KB1 (UniProt P23443) -0.017, RCAN1 (UniProt P53805) 0.06, RNF40 (UniProt O75150) -0.008, RNPS1 (UniProt Q15287) -0.008, RAI14 isoform 2 (UniProt Q9P0K7) 0.015, SDHA (UniProt P31040) 0.001, SCCPDH (UniProt Q8NBX0) -0.213, RPS6KA1 (UniProt Q15418) 0.001, RBM22 (UniProt Q9NW64) 0.028, RPS26P11 (UniProt Q5JNZ5) -0.028, RTN4IP1 (UniProt Q8WWV3) -0.028, ROCK1 (UniProt Q13464) -0.01, RPL8 (UniProt P62917) 0.001, RPL36AL (UniProt Q969Q0) -0.036

The targets below were run with C/C(=N\NC(=O)C1=CC(=CC=C1)S(=O)(=O)N2CCOCC2)/C3=C(C=CC(=C3)Cl)O in the same assay as above.
Method in brief: as §1

log2 fold change, inactive:
SEC62 (UniProt Q99442) -0.008, RPL28 (UniProt P46779) -0.104, SBF1 isoform 4 (UniProt O95248) -0.059, SEC16A isoform 5 (UniProt O15027) -0.019, SEH1L isoform 1 (UniProt Q96EE3) 0.082, RDH14 (UniProt Q9HBH5) 0.021, RFC3 (UniProt P40938) 0.01, RAB1B (UniProt Q9H0U4) -0.005, RRAGA (UniProt Q7L523) -0.019, RAB3IL1 (UniProt E9PK89) -0.075, RBM42 (UniProt Q9BTD8) -0.161, RBSN (UniProt Q9H1K0) -0.215, RAC2 (UniProt P15153) 0.018, RSU1 (UniProt Q15404) 0.006, RPL37A (UniProt P61513) -0.067, QRSL1 (UniProt Q9H0R6) -0.003, RBBP8 isoform 2 (UniProt Q99708) -0.129, RASA2 (UniProt Q15283) -0.001, RIOK3 (UniProt O14730) -0.114, RMC1 (UniProt Q96DM3) -0.056, RPS6KB1 (UniProt P23443) -0.018, RCAN1 (UniProt P53805) -0.206, RNF40 (UniProt O75150) -0.01, RNPS1 (UniProt Q15287) -0.105, RAI14 isoform 2 (UniProt Q9P0K7) 0.006, SDHA (UniProt P31040) 0.034, SCCPDH (UniProt Q8NBX0) -0.055, RPS6KA1 (UniProt Q15418) -0.064, RBM22 (UniProt Q9NW64) -0.005, RPS26P11 (UniProt Q5JNZ5) -0.021, RTN4IP1 (UniProt Q8WWV3) 0.031, ROCK1 (UniProt Q13464) 0.029, RPL8 (UniProt P62917) -0.307, RPL36AL (UniProt Q969Q0) -0.098

These targets were tested with C1=CC(=CC=C1C2=NC3=C(N2)C=C(C=C3)C(=O)N)OC4=CC=C(C=C4)Cl in the same assay as above.
Method in brief: as §1

log2 fold change, inactive:
SEC62 (UniProt Q99442) 0.018, RPL28 (UniProt P46779) 0.006, SBF1 isoform 4 (UniProt O95248) 0.042, SEC16A isoform 5 (UniProt O15027) 0.025, SEH1L isoform 1 (UniProt Q96EE3) -0.001, RDH14 (UniProt Q9HBH5) -0.056, RFC3 (UniProt P40938) -0.034, RAB1B (UniProt Q9H0U4) 0.011, RRAGA (UniProt Q7L523) 0.001, RAB3IL1 (UniProt E9PK89) 0.124, RBM42 (UniProt Q9BTD8) 0.073, RBSN (UniProt Q9H1K0) 0.004, RAC2 (UniProt P15153) 0.014, RSU1 (UniProt Q15404) -0.039, RPL37A (UniProt P61513) -0.006, QRSL1 (UniProt Q9H0R6) 0.004, RBBP8 isoform 2 (UniProt Q99708) -0.031, RASA2 (UniProt Q15283) -0.054, RIOK3 (UniProt O14730) -0.057, RMC1 (UniProt Q96DM3) 0.017, RPS6KB1 (UniProt P23443) -0.034, RCAN1 (UniProt P53805) -0.033, RNF40 (UniProt O75150) 0.007, RNPS1 (UniProt Q15287) 0.025, RAI14 isoform 2 (UniProt Q9P0K7) -0.007, SDHA (UniProt P31040) 0.109, SCCPDH (UniProt Q8NBX0) -0.027, RPS6KA1 (UniProt Q15418) 0.006, RBM22 (UniProt Q9NW64) 0.025, RPS26P11 (UniProt Q5JNZ5) -0.015, RTN4IP1 (UniProt Q8WWV3) -0.028, ROCK1 (UniProt Q13464) 0, RPL8 (UniProt P62917) -0.024, RPL36AL (UniProt Q969Q0) -0.012
